# Experimental data taken from PubChem BioAssay (NCI).
# About 83,000 compounds went through this panel and 20% of them were active in at least one assay; those are over-represented in the sample as a whole.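 Growth was measured after 48 h exposure to one concentration of compound in 96-well plates. Values under 10 count as active.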 Values without a mark were called inactive. Calls of active or inactive are those of the source.
# Tests used:
# Assay in all cases: NCI-60 one-dose screen, 48 h (100 = growth as untreated, 0 = no growth, -100 = all killed)
# Conditions in all cases: 10 µM unless noted
# NCI-H23 lung = tested on: NCI-H23 lung
# NCI-H226 lung = tested on: NCI-H226 lung
# NCI-H322M lung = tested on: NCI-H322M lung
# HOP-62 NSCLC = tested on: HOP-62 NSCLC
# NCI-H460 lung = tested on: NCI-H460 lung
# HOP-92 NSCLC = tested on: HOP-92 NSCLC
# NCI-H522 lung = tested on: NCI-H522 lung
# A549/ATCC NSCLC = tested on: A549/ATCC NSCLC
# 786-0 renal = tested on: 786-0 renal
# COLO 205 colon = tested on: COLO 205 colon
# DU-145 prostate = tested on: DU-145 prostate
# K-562 leukemia = tested on: K-562 leukemia
# MALME-3M melanoma = tested on: MALME-3M melanoma
# MDA-MB-231 breast = tested on: MDA-MB-231 breast
# RXF 393 renal = tested on: RXF 393 renal
# SF-268 CNS = tested on: SF-268 CNS
# SF-295 CNS = tested on: SF-295 CNS
# SF-539 CNS = tested on: SF-539 CNS
# UACC-257 melanoma = tested on: UACC-257 melanoma
# M14 melanoma = tested on: M14 melanoma
Structure (SMILES),growth (NCI-H23 lung),growth (NCI-H226 lung),growth (NCI-H322M lung),growth (HOP-62 NSCLC),growth (NCI-H460 lung),growth (HOP-92 NSCLC),growth (NCI-H522 lung),growth (A549/ATCC NSCLC),growth (786-0 renal),growth (COLO 205 colon),growth (DU-145 prostate),growth (K-562 leukemia),growth (MALME-3M melanoma),growth (MDA-MB-231 breast),growth (RXF 393 renal),growth (SF-268 CNS),growth (SF-295 CNS),growth (SF-539 CNS),growth (UACC-257 melanoma),growth (M14 melanoma)
NC(=O)c1cc(Br)ccc1NC(=O)/C=C/c1ccccc1,62%,66.9%,76.1%,99%,17.1%,57%,-24.9% (active),33.2%,65.7%,-4.22% (active),-5.67% (active),15%,96.5%,45.3%,39.3%,43.5%,51.3%,9.78% (active),49.1%,28.3%
O=S(=O)(Nc1ccc(NS(=O)(=O)c2ccccc2)c(Cl)c1)c1ccccc1,103%,102%,115%,110%,102%,95.3%,77.7%,101%,103%,114%,109%,95.4%,103%,104%,108%,101%,94.6%,105%,103%,101%
CCN=C1C=CC(=C(c2ccc(N)cc2)c2ccc(N(CC)CC)c(C)c2)C=C1,-14.9% (active),-30.9% (active),3.81% (active),9.19% (active),-53.9% (active),-40.5% (active),-5.45% (active),10.3%,-47.2% (active),-43.1% (active),-20.6% (active),3.56% (active),-31% (active),-17.6% (active),-16.7% (active),4.51% (active),-19.1% (active),-31.2% (active),-0.947% (active),-42.1% (active)
CCOc1cc2ncc(C#N)c(Nc3ccc(OCc4cccc(F)c4)c(Cl)c3)c2cc1NC(=O)CC1CCSS1 (stereo not given),47.4%,56.1%,6.49% (active),14.9%,-56.6% (active),66.7%,58.2%,-69.7% (active),88.5%,32.2%,-24.9% (active),10.5%,56.5%,14.5%,50.2%,-22.3% (active),91.3%,49.9%,64.8%,-68.5% (active)
COc1cc(CNc2oc(-c3ccccc3)c(-c3ccccc3)c2C#N)cc(CN2CCN(C)CC2)c1O,73.1%,88%,89.2%,79.2%,33.4%,43.9%,71.5%,56.8%,67.2%,54.3%,59.9%,-9.86% (active),20.6%,75.3%,42.8%,69.8%,51.7%,71.3%,-4.26% (active),-62.2% (active)
FC(F)(F)c1[nH]ncc1-c1nc2ccc3n[nH]c(C#Cc4cccnc4)c3c2c2c1CCCC2,34.1%,47.5%,32.8%,36%,19.1%,71.6%,28.7%,27%,30.7%,33.4%,45.1%,44.6%,22.8%,51.7%,21.4%,49.6%,42.7%,19.6%,57.7%,27.2%
COc1cc2nc(N3CCCC3)nc(NCCc3ccccc3)c2cc1OC,59.5%,90.5%,75.2%,68.5%,10.1%,74.6%,61.7%,18.5%,81.5%,-84.8% (active),37.6%,-19.3% (active),82.1%,59.3%,67.9%,87.2%,80%,86.1%,115%,78.4%
CCOC(=O)c1sc2nc(-c3cccc(O)c3)nc(N3CCOCC3)c2c1C,69.3%,82.8%,70.7%,68.5%,68.2%,30.8%,46.1%,47.4%,67.7%,105%,38.9%,60.5%,62.7%,47.6%,18.4%,48.9%,81%,51.3%,82.6%,69.2%
O=C(CCl)Oc1ccc(-c2ccccc2)c(Br)c1,100%,96.4%,105%,107%,104%,92%,107%,106%,105%,108%,104%,103%,107%,109%,106%,104%,107%,99.4%,106%,103%
O=C(CCN1C(=O)/C(=C/c2ccc(Cl)cc2)SC1=S)NCCCN1CCOCC1,101%,98.2%,104%,101%,102%,102%,88.9%,102%,107%,108%,106%,97.8%,100%,100%,109%,95.7%,95.2%,93.7%,102%,103%
O=C(/C=C/C=C/c1ccc2c(c1)OCO2)N/N=C\c1ccc(O)cc1O,30%,37.6%,17.8%,27.1%,14%,53.4%,21.1%,36.1%,29%,14%,44%,11.6%,40.3%,34.4%,57.9%,24.4%,13.8%,13.3%,28.5%,30.3%
Cc1cn2c(/C=C3/C(=O)Nc4c3ccc3ccccc43)c(C(F)(F)F)nc2s1,39.5%,53.5%,43.2%,27.2%,9.31% (active),20.8%,5.27% (active),20.1%,24.8%,-49.4% (active),4.07% (active),8.76% (active),42.4%,38.1%,-19.3% (active),43.5%,7.54% (active),-5.73% (active),54.4%,8.69% (active)
Cn1c(O)c(N=NC(=O)c2cc(-c3ccccc3)on2)c2ccccc21,88.5%,88.4%,108%,102%,100%,105%,89.9%,108%,100%,130%,107%,116%,88.7%,95.6%,104%,100%,99.8%,99.9%,119%,101%
CC[C@@H](C(=O)[C@@H](C)[C@@H](O)[C@H](C)[C@@H]1O[C@@H]([C@@H](CC)C(=O)O)CC[C@@H]1C)[C@H]1OC2(C=C[C@@H](O)[C@]3(CC[C@@](C)([C@H]4CC[C@](O)(CC)[C@H](C)O4)O3)O2)[C@H](C)C[C@@H]1C (stereo not given in full),4.65% (active),14.1%,24.2%,39.3%,10%,-14.8% (active),-54.6% (active),11.9%,3.62% (active),17.1%,45.8%,-33.8% (active),-90.7% (active),-39% (active),-32.6% (active),27.4%,1.38% (active),-28.1% (active),7.26% (active),-86.7% (active)
COc1ccc(/C=N/C2=C(C#N)C(c3ccc(N(C)C)cc3)c3ccc4ccccc4c3O2)cc1 (stereo not given),79.2%,44.6%,89.1%,57.4%,40.7%,65.4%,26.1%,64.9%,83.1%,101%,81.5%,14.7%,72%,52.5%,67.2%,63.1%,39.1%,51.8%,79.3%,44%
